Fam108B counter = mouse Fam108B serine hydrolase inhibitors, primary screen, counter-screen for RBBP9 inhibitor project, biochemical, fluorescence polarization. recombinant Fam108B, FP-Rh probe fluorescence polarization. inhibition, % at 9.51 µM. hit rate 0.33% among 300,000. AID 1947, 2009;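 active means inhibition above the screen mean inhibition plus 3 SD, computed separately per campaign, cut at about 18% in these data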;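 further: inhibitors lower polarization as less probe binds the enzyme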
TCR CD3 inh = inhibitors of human TCR-CD3 interaction, primary screen, biochemical, fluorescence, TAMRA-labeled TCR probe; hit rate 0.37% among 360,000; AID 651800, 2012; T-cell receptor (TCR); inhibition, % at 9.4 µM; in the data active means inhibition above about 19%;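 further: recombinant mutant TCR 2C K166C tagged with TAMRA read by polarization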
PRMT1 inh = PRMT1 methyltransferase inhibitors, primary screen, biochemical, fluorescence polarization. inhibition, % at 2.79 µM. AID 652257, 2013. hit rate 1.3% among 370,000. Protein arginine N-methyltransferase 1 (Homo sapiens), Q99873. recombinant PRMT1, activity-based probe fluorescence polarization;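 active means inhibition above about 21% made by adding two undisclosed values, limit read from the data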
PME-1 primary = PME-1 inhibitors via competitive probe labeling, primary screen, biochemical, fluorescence polarization, FP-Rh probe, HTS; Protein phosphatase methylesterase 1 (Homo sapiens), Q9Y570; recombinant PME-1; inhibition, % at 5.9 µM; hit rate 0.53% among 320,000; AID 2130, 2009;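 active means inhibition above the campaign mean of all compounds plus 3 SD, cut at about 26% in these data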;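 further: competitive labeling of PME-1 active site by serine hydrolase directed probe; inhibitors block probe labeling so polarization falls and inhibition rises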
Target sequence (Q9Y570 whole entry, looked up): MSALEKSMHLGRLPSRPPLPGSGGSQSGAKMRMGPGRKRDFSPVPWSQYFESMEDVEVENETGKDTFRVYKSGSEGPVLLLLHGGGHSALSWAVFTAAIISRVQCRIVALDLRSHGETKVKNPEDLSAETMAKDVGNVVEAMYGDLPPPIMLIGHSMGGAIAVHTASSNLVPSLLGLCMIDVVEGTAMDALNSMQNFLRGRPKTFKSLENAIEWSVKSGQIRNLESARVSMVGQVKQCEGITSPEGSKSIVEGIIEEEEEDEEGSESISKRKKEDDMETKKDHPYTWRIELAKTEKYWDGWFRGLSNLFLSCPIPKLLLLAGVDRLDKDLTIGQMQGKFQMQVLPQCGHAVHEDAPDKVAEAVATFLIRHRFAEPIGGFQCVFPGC
SIAE primary = human SIAE inhibitors, primary screen, biochemical, fluorescence polarization, FP-Rh probe, 1536-well HTS | Sialate O-acetylesterase (Homo sapiens), Q9HAT2 | SIAE FP-Rh probe binding | inhibition, % at 9.66 µM | hit rate 0.69% among 370,000 | AID 1053197, 2014;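 active means inhibition above a cutoff: mean of compounds within the control limits plus 3 SD of those, cut at about 17% in these data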
PAD4 FP inh = human PAD4 inhibitors, primary screen, biochemical, fluorescence polarization, 1536-well format | Protein-arginine deiminase type-4 (Homo sapiens), Q9UM07 | recombinant PAD4, RCA probe fluorescence polarization | inhibition, % at 6.36 µM | hit rate 0.41% among 330,000;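 active means percent inhibition above a cutoff equal to the mean of all tested compounds plus 3 SD, cut at about 15% in these data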
SIAE confirm = human SIAE inhibitors, retest, confirmation, biochemical, fluorescence polarization, FP-Rh probe, triplicate; shares compounds with SIAE primary; SIAE FP-Rh activity-based probe; inhibition, % at 9.66 µM; hit rate 13% among 2,300;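 active means mean inhibition of the replicates above the hit cutoff set in the primary screen, cut at about 17% in these data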;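 further: inhibitors lower polarization as more probe stays unbound to SIAE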
Numbers stand for hits; - = inactive; . = not tested or not shown. Rows were chosen to be rich in hits. Some 2.6% of all compounds tested hit in one or more screens of this group.

SMILES	Fam108B counter	TCR CD3 inh	PRMT1 inh	PME-1 primary	SIAE primary	PAD4 FP inh	SIAE confirm
CCn1c(=O)n(CC)c2cc(N3CCCC3)c(NC(=O)c3ccc(F)cc3)cc21	-	-	-	-	18.2	-	-
COc1ccc(CCN2C(=O)CC(C(N)=O)SC2=Nc2ccc(F)cc2)cc1OC (centres undefined)	-	-	-	-	20	-	-
O=C(COC(=O)c1ccc[nH]c1=O)NC1CCCCCCC1	-	-	-	-	18.1	-	-
O=C(c1cccc(C(F)(F)F)c1)N1CC[C@H]2[C@H](CCCN2Cc2ccccc2)C1	.	.	-	.	-	.	.
COC(=O)C(Cc1c[nH]c2ccccc12)NC(=O)c1cncc(Br)c1 (centres undefined)	-	-	-	-	20	-	-
CC(C)CC(=O)Nc1nnc(-c2ccco2)s1	-	-	-	-	18.3	-	-
CCC1OC(C(C)C)Cc2[nH][nH]c(=O)c21 (centres undefined)	.	-	-	.	17	.	-
CCOC(=O)C(Cc1ccccc1)P(=O)(OCC)OCC (centres undefined)	.	.	-	.	-	.	.
Cc1ccc(-c2cc(C(=O)NN=Cc3cc(Br)ccc3O)[nH]n2)cc1C	.	.	-	.	-	.	.
Cc1[nH]n(-c2ccccc2)c(=O)c1-c1ccc(Cl)cc1	-	-	-	-	-	-	.
Cc1c(NC2=C(Cl)C(=O)N(c3ccccc3)C2=O)c(=O)n(-c2ccccc2)n1C	-	-	-	-	-	-	.
COc1ccc(S(=O)(=O)n2nc(OC(=O)C3CCCCC3)cc2N)cc1	-	-	-	-	43	-	50
CC(C)Cc1nnc(NS(=O)(=O)c2ccc(Cl)cc2)s1	-	-	-	-	27	-	-
CN(C)C(=O)N1CCN(C(=O)[C@H](CCc2ccccc2)NC(=O)[C@H]2O[C@@H](n3cnc4c(N)ncnc43)[C@H](O)[C@@H]2O)CC1	.	-	-	.	36	.	43
COC(=O)[C@]12C=CCN1[C@H](c1ccc(C(F)(F)F)cc1)c1c(c3ccccc3n1S(=O)(=O)c1ccc(C)cc1)C2	.	.	-	.	-	.	.
COc1ccc(CCNC(=O)c2ccc3c(c2)ncn3C2CCCCC2)cc1	.	.	-	.	-	.	.
CN(C(=O)[C@H]1O[C@@H](n2cnc3c(=O)[nH]c(N)nc32)[C@H](O)[C@@H]1O)C1CCCCC1	.	-	-	.	41	.	46
Cc1ccc(/C=C(\C#N)c2nc3ccccc3[nH]2)s1	-	-	-	-	-	-	.
CN(C)c1cccc2c(S(=O)(=O)NC(=O)[C@H]3O[C@@H](n4ccc(=O)[nH]c4=O)[C@H](O)[C@@H]3O)cccc12	.	-	-	.	36	.	46
Cc1nn(-c2ccccc2)c2c1C(c1cccs1)C(C#N)=C(N)O2 (centres undefined)	-	.	.	-	.	-	.
Nc1nc2c(ncn2[C@@H]2O[C@H](C(=O)N[C@H](Cc3ccccc3)C(=O)NC3CCCCC3)[C@@H](O)[C@H]2O)c(=O)[nH]1	.	-	-	.	32	.	35
CC(C)(C)c1ccc(C(=O)NCC(=O)N2CCCCCC2)cc1	-	-	-	-	21	-	-
CCN(C(=O)[C@@H]1CC(=O)O[C@@H]1c1ccccc1)c1ccccc1	.	.	-	.	-	.	.
COc1ccc(O)c(/C=N/Nc2nc(C)cc(-c3ccccc3)n2)c1	-	-	-	36	22	-	-
Nn1c(SCC(=O)Nc2ccc(F)cc2)nnc1C1CCCCC1	-	-	-	-	-	-	.
COCCNC(=O)/C(C#N)=C/c1c(N2CCN(C)CC2)nc2c(C)cccn2c1=O	-	-	-	-	-	-	.
O=C(CSc1nc2ccccc2n1Cc1ccccc1)NN=C/C=C/c1ccccc1	.	.	-	.	-	.	.
COc1ccc(N2CCN(c3ccc(NC(=O)/C=C\C(=O)O)cc3)CC2)cc1	-	-	-	-	18	30	-

From PubChem
